Where a structure was tested more than once in an assay, its records may differ in their call. Active and inactive are the calls of the source. The calls were made as follows: active = hit-call score of the fitted dose curve at least 0.9, where 1 is the maximum; inactive = score below 0.9.
biological target: X-box-binding protein 1 (Homo sapiens) (UniProt P17861); assay: ATG_Xbp1_CIS: Attagene CIS-FACTORIAL HepG2 Assay for human X-box Binding Protein 1 (XBP1) (AID 2282972); conditions: HepG2 XBP1 cis-element reporter, Attagene multiplex; actives raise or lower the signal
Description: ATG_CIS is a cell-based, multiplexed-readout assay that uses HepG2, a human liver cell line, with measurements taken at 24 hours after chemical dosing in a 24-well plate.ATG_Xbp1_CIS is one of 52 assay component(s) measured or calculated from the ATG_CIS assay. It is designed to make measurements of mRNA induction, a form of inducible reporter, as detected with fluorescence intensity signals by Reverse transcription polymerase chain reaction (RT-PCR) and Capillary electrophoresis technology.Data from the assay component ATG_Xbp1_CIS was analyzed into 1 assay endpoint. This assay endpoint, ATG_Xbp1_CIS, was analyzed with bidirectional fitting relative to DMSO as the negative control and baseline of activity. Using a type of inducible reporter, measures of mRNA for gain or loss-of-signal activity can be used to understand the reporter gene at the transcription factor-level as they relate to the gene XBP1. Furthermore, this assay endpoint can be referred to as a primary readout, because this assay has produced multiple assay endpoints where this one serves a reporter gene function. To generalize the intended target to other relatable targets, this assay endpoint is annotated to the dna binding intended target family, where the subfamily is basic leucine zipper.
Human liver HepG2 cells are transiently transfected with multiple reporter transcription units (MRTUs) in 6-well plates using FuGene 6 reagent (Roche; 3 ml FuGene/1 mg DNA). The MRTU constructs are regulated by a cis-regulating element (promoter). […] A major difference between the CIS and TRANS system is that in CIS activities of endogenous TFs are measured, whereas the TRANS assay evaluates changes in activities of exogenous, chimeric NR-Gal4 proteins. […] At the end of 24 hour incubation, total RNA was isolated using TriZol reagent (Invitrogen). The isolated RNA is then reverse-transcribed using oligo(dT) primer and Mo-MLV reverse transcriptase (Invitrogen) with DNAse I (Ambion) treatment for 30 min. The one-tenth of the produced cDNA was amplified by PCR using Taq DNA polymerase (Invitrogen) and two reporter sequence-specific primers. The PCR products were fluorescently labeled by primer extension with 6-arboxyfluorescein (6-FAM) 5'-labeled reporter sequence-specific primer (2 min at 95 C, 20 s at 68 C and 10 min at 72 C) and these products were digested with 5U of HpaI (New England Biolabs) for 2h at 37 C. The fragments were purified using Qiaquick PCR columns (Qiagen), analyzed on an ABI 3130xL genetic analyzer (Applied Biosystems) with peak positions identified by using a set of X-rhodamine (ROX)-labeled MapMarker1000 molecular weight standards (BioVentures). The raw capillary electrophoresis data was processed using Attagraph software (Attagene).

Chain of X-box-binding protein 1 (Homo sapiens) (P17861 whole entry, looked up): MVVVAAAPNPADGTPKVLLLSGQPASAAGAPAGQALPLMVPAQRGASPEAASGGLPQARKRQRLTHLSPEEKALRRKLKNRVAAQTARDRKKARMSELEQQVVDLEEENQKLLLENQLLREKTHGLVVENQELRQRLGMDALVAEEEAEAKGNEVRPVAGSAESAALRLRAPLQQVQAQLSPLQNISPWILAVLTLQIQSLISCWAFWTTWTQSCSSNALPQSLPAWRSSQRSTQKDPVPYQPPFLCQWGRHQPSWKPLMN

Row | Compound | AC50 | outcome
1 | c1ccc(N=NNc2ccccc2)cc1 | 108 µM (active) | 
2 | CCc1ccccc1N |  | inactive
3 | COc1cc(OC)nc(NC(=O)NS(=O)(=O)c2ncccc2C(=O)N(C)C)n1 |  | inactive
4 | CCCCCCCCc1ccc(O)cc1 |  | inactive
5 | O=C(Cc1ccccc1)c1ccccc1 |  | inactive
6 | CCC[CH2][Sn]([Cl])([Cl])[Cl] |  | inactive
7 | O=C(O)C(F)(F)C(F)(F)C(F)(F)C(F)(F)C(F)(F)C(F)(F)F |  | inactive
8 | Nc1cccc(Cl)c1 |  | inactive
9 | [O-][Cl+2]([O-])O |  | inactive
10 | CCC[CH2][Sn]([CH2]CCC)([CH2]CCC)[O]C(=O)c1ccccc1 |  | inactive
11 | O=C(O)C(Cl)(Cl)Cl |  | inactive
12 | C1CCC(NC2CCCCC2)CC1 |  | inactive
13 | COc1ccccc1OC |  | inactive
14 | C=CC#N |  | inactive
15 | O=[N+]([O-])c1ccc(O)c([N+](=O)[O-])c1 |  | inactive
16 | CC(Br)C(=O)O (stereo not given) |  | inactive
17 | O=C1C2(Cl)C3(Cl)C4(Cl)C(Cl)(Cl)C5(Cl)C3(Cl)C1(Cl)C5(Cl)C24Cl (stereo not given) | 15.9 µM (active) | inactive
18 | C[C@@H]1C[C@@H]([C@H](O)CC2CC(=O)NC(=O)C2)C(=O)[C@@H](C)C1 | 89.5 µM (active) | inactive
19 | COc1ccc(OC)c(C=O)c1 |  | inactive

Row | Compound | AC50 | outcome
20 | O=[N+]([O-])c1ccc2c3c(cccc13)CC2 |  | inactive
21 | CC(C)(c1ccc(OCC2CO2)cc1)c1ccc(OCC2CO2)cc1 (stereo not given) | 24.4 µM (active) | 
22 | COP(=S)(OC)Oc1ccc(S(=O)(=O)N(C)C)cc1 |  | inactive
23 | CN(CCCC(=O)c1cccnc1)N=O |  | inactive
24 | COc1cc2c(cc1OC)[C@@]13CCN4CC5=CCO[C@H]6CC(=O)N2[C@H]1[C@H]6[C@H]5C[C@H]43 |  | inactive
25 | ClC(Cl)=C(Cl)C(Cl)=C(Cl)Cl | 137 µM (active) | 
26 | O=CC=O |  | inactive
27 | CC(C)C1CCC(Cc2ccc(Cl)cc2)C1(O)Cn1cncn1 (stereo not given) |  | inactive
28 | CN(C)N=O |  | inactive
29 | O=[N+]([O-])c1c(Cl)c(Cl)cc(Cl)c1Cl |  | inactive
30 | CCOC(=O)Nc1cccc(OC(=O)Nc2ccccc2)c1 |  | inactive
31 | CC(C)OC(=O)Nc1ccccc1 |  | inactive
32 | C(=NC1CCCCC1)=NC1CCCCC1 | 1.97 µM (active) | 
33 | Cc1ccc(N)cc1Cl |  | inactive
34 | O=C1CCCN1 |  | inactive
35 | Nc1cccc2ccccc12 |  | inactive
36 | CCOP(OCC)OCC |  | inactive
37 | ClC1=C(Cl)[C@]2(Cl)[C@@H]3[C@@H](Cl)[C@@H](Cl)C[C@@H]3[C@@]1(Cl)C2(Cl)Cl |  | inactive
38 | ClCc1ccccn1 | 65.6 µM (active) | 

From PubChem BioAssay (EPA / NIEHS)
